# Only some compounds are listed: those with a hit (about 0.34% of all), similar ones and a draw of the others.
# Vif-APOBEC3G blk: Vif-A3G binding inhibition; Q9HC16; HeLa A3G-eYFP + Vif (tagged APOBEC3G with the HIV-1 protein that degrades it), YFP fluorescence, overnight; Potency, µM (doses to about 46.1 µM), without a hit: top-dose activity, negative = active, usual class: inhibitors; 410,000 compounds, 0.076% hits; further: on the % scale 0 is the no-effect control and ±100 the full control effect; nearly all actives have a fitted effect of over 60% in size
# Target sequence (Q9HC16 whole entry, looked up): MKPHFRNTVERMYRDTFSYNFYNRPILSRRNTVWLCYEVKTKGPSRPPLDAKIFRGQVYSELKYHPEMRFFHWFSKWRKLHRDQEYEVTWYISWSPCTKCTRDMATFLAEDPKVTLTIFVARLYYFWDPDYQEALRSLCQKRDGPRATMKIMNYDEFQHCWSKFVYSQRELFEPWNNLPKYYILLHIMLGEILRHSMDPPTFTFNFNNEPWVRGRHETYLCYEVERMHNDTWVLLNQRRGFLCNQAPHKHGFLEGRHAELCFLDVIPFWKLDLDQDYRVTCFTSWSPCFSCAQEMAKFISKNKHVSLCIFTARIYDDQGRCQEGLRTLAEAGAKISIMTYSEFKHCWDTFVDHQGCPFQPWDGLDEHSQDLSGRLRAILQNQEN
#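 HeLa cells stably expressing Vif and C-terminally eYFP-tagged A3G, seeded overnight at 37 deg C, then exposed to compound by pintool overnight at 37 deg C. Rise in yellow fluorescence (Ex 488/Em 500-530, Acumen) marks blocked Vif-driven A3G degradation.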
# Epigenetic derep: epigenetic control regulation, reporter derepression. murine LDR cells, GFP reporter derepression, 30 h. Potency, µM (top dose mostly 53.9 µM), for inactives: at the top dose GFP activation, usual class: activators. 280,000 compounds, 0.2% hits. AID 1865; further: % of control where 0% means no effect; nearly all actives have a fitted effect of over 60% in size
#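 Reporter derepression read as number of fluorescent GFP-positive objects, 20-120 um in size, counted by laser-scanning cytometer. Mouse LDR line with an epigenetically silenced CMV-GFP locus; compound incubation 30 h, 37 C.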
# Vif-A3F inh: Vif-A3F binding inhibition; HeLa A3F-eYFP + Vif (tagged APOBEC3F with the HIV-1 protein that degrades it), YFP fluorescence increase; Potency, µM (top dose mostly 46.1 µM), inactives show at the top dose activity, negative = active; 390,000 compounds, 0.2% hits; further: % of control where 0% means no effect; nearly all actives have a fitted effect of over 65% in size
#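 HeLa cells stably expressing A3F-eYFP plus Vif, plated and incubated overnight at 37 deg C, then exposed to compounds overnight at 37 deg C. Blocked degradation read as raised yellow fluorescence (Ex 488/Em 500-530).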
# Active calls of the source: *; ? = inconclusive; . = not tested or not shown. The call rests on the fitted dose curve; in most records, active means well fitted curve in the direction sought with a large enough effect; inconclusive means small, poorly fitted or top-dose-only effect, or another doubt; inactive means no such curve, though single readings can be large; an effect the other way counts as inactive or inconclusive. Potency means the concentration at half of the fitted maximal effect.
SMILES,Vif-APOBEC3G blk,Epigenetic derep,Vif-A3F inh
CCN1CCc2c(sc(NC(=O)CSc3ccccc3)c2-c2nc3ccccc3s2)C1,?,0.89µM*,?
O=C(CSc1nc2ccccc2s1)CSc1nc2ccccc2s1,-2%,0%,-16%
CN(C)c1ccc(/C=C2\C=Cc3ccccc32)cc1F,-1%,.,.
Cc1sc(-c2cc3c([nH]c2=O)CC(c2ccccc2)CC3=O)nc1-c1ccc(Cl)cc1 (centres undefined),10µM*,18µM*,13µM*
Cc1cc2cc(C#N)c(SCC(=O)Nc3nonc3C)nc2cc1C,?,.,10µM*
N#CC1=C(S)N(c2ccccc2)C2(CCCCC2)NC1=O,0%,-2%,2%
CCN(CC)c1ccc2cc(-c3nc(-c4ccc(Cl)cc4Cl)cs3)c(=O)oc2c1,-21%,2.8µM*,7.1µM*
O=C(O)CSc1cccc2cccnc12,0%,18µM*,?
CCOc1ccc(NC(=O)CC2C(=O)N(c3ccc(C)cc3)C(=O)N2C2CCCCC2)cc1 (centres undefined),3%,-2%,1%
C(=C\c1ccnc2ccccc12)/c1ccc2c(c1)OCO2,-18%,.,.
CN(C)NC(=S)Nc1cccc(C(F)(F)F)c1,-3%,-2%,10%
O=C1[C@H](Cc2ccccc2)NC/C=C\C[C@H](c2ccc(Cl)cc2)N1Cc1ccc(Cl)cc1,-13%,.,.
N#C/C(=C\c1ccc(N2CCCCC2)o1)C(N)=O,?,7%,?
O=C(CN1CCCCC1)c1c[nH]c2ccccc12,-10%,.,2%
O=C(NCCc1cccs1)c1ccc(Cl)c(Cl)c1,-6%,-1%,2.5µM*
O=C(NCCCN1CCOCC1)c1cc(-c2cccs2)on1,1%,14µM*,-15%
CN(C)c1ccc(/C=C/c2ccnc3ccccc23)cc1C=O,7.1µM*,.,.
O=C(Cn1ncc2ccsc2c1=O)N1CCN(c2ccc(Cl)cc2)CC1,0%,5%,7%
COc1ccc(C(=O)/C=C/Nc2ccc([N+](=O)[O-])cc2C)cc1OC,?,?,-6%
CCN(c1ccccc1)S(=O)(=O)c1nnc(NC(=O)COc2cccc(C)c2)s1,-7%,8.9µM*,3%
Cc1ccc(C(=O)CCC(=O)OCC(=O)Nc2ccccc2SCC#N)cc1,-13%,.,13µM*
OC(CN1C=CCc2ccccc21)c1ccc(Cl)cc1Cl (centres undefined),-2%,.,.
O=C(Nc1ccc(SC(F)F)cc1)c1cccc2nc3ccccc3nc12,0%,7.1µM*,3%
COc1ccc(Br)cc1CNC(=O)C1CCCCN1S(=O)(=O)c1ccc(F)cc1 (centres undefined),2%,-1%,3%
C=C1C=C(C(F)F)n2ncc(C(=O)NCc3ccc(OC)cc3)c2N1,-2%,.,.
SMILES,Vif-APOBEC3G blk,Epigenetic derep,Vif-A3F inh
CCCn1nc(NC(=O)CC)c2cc3cccc(C)c3nc21,-2%,.,-1%
O=C1C(=Cc2cccn2-c2ccc(O)cc2)C(=O)c2ccccc21,-7%,22µM*,?
Ic1ccc(Nc2nc(NCCN3CCOCC3)nc(N3CCOCC3)n2)cc1,-1%,.,.
CCOC(=O)c1ccc2c(c1)N(Cc1cccc(C(F)(F)F)c1)C(=O)c1ccccc1S2(=O)=O,2%,-2%,-6%
CCOc1ccccc1Nc1nc(-c2cccc(Cl)c2)c2c(n1)-c1ccccc1OC2,3%,-1%,-5%
C[C@@H]1[C@H](c2ccccc2)OCCS(=O)(=O)N1Cc1cccc(Cl)c1,1%,.,.
Cc1oc(-c2ccc(C(=O)NCc3ccc(F)cc3)cc2)nc1CS(=O)c1ccccc1 (centres undefined),-1%,-3%,0%
CC(C)(C)n1ncc2c(=O)n(Cc3ccc(F)cc3Cl)cnc21,5%,.,.
COc1ccc(S(=O)(=O)Nc2cccc(S(=O)(=O)N3CCCCCC3)c2)cc1,-1%,-1%,-2%
COC(=O)c1ccc(C(=O)OC)c(NC(=O)c2cnn3c(C(F)F)cc(-c4ccc(C)cc4)nc23)c1,-2%,1%,-3%
O=C(O)/C=C/c1ccc([N+](=O)[O-])o1,2%,3%,15%
N#C/C(=C\c1ccc([N+](=O)[O-])o1)C(=O)Nc1ccc(F)cc1,?,?,22µM*
COc1ccccc1NC(=O)Cn1cnc2sc(C(=O)Nc3cc(OC)c(OC)c(OC)c3)c(C)c2c1=O,-1%,.,-11%
N#CC(=Cc1ccccn1)c1nc(-c2ccc(Cl)cc2)cs1,5.6µM*,.,?
Cc1cccc(OCC(=O)Nc2cc(-c3nc4cc(Cl)ccc4o3)ccc2C)c1,-1%,.,.
CCOC(=O)c1ccccc1Nc1nc2ccc(C)cc2n2nnnc12,-4%,14%,?
CN(C)Cc1c(O)ccc2cc(-c3nc4ccccc4n3C)c(=O)oc12,1%,.,19%
Cc1ccccc1C(=O)N=c1ccn(-c2nc3ccccc3nc2NS(=O)(=O)c2ccc(F)cc2)cc1,-17%,.,?
Cc1cccc(C(=O)Nc2ccc(C(=O)OCc3cc(=O)n4nc(CC(C)C)sc4n3)cc2)c1,10%,2%,0%
Cn1cc(/C=C2\SC(=O)N(c3ccccc3)C2=O)c2ccccc21,-19%,?,7.9µM*
Cc1cc(SCC(=O)c2cccs2)nc2ccccc12,?,13%,11µM*
COc1ccc(N=Cc2oc3ccc4ccccc4c3c2O)cc1,8.9µM*,?,7.9µM*
OC(CN1CCOCC1)c1ccccc1 (centres undefined),-1%,.,.
COc1ccccc1/C=N/NC(=O)c1cc2c(OC)c(OC)ccc2[nH]1,?,.,0%
On1onc2c3cc(-c4ccccc4)nc3ccc21,3.5µM*,16µM*,?
SMILES,Vif-APOBEC3G blk,Epigenetic derep,Vif-A3F inh
CCOC(=O)c1c(NC(=O)c2ccccc2)sc2c1CCc1ccccc1-2,-8%,-2%,?
Oc1ccc(CN2CCCCC2)c2cccnc12,-1%,?,-10%
CCn1c(SCc2nc3sc(C(=O)O)c(C)c3c(=O)[nH]2)nnc1-c1ccc(Cl)cc1,0%,-1%,-2%
O=S1(=O)CCOC[C@H](c2ccccc2)N1Cc1ccc(Cl)c(Cl)c1,-2%,.,.
COc1cc(/C=C2\SC(=S)N(NC(=O)c3ccncc3)C2=O)ccc1O,-9%,-1%,-11%
C(=Nc1ccc(/C=C/c2ccnc3ccccc23)cc1)c1ccco1,-5%,.,.
CCOc1ccccc1Nc1nc2ccccc2c2nncn12,-1%,5%,-10%
CCNc1ccc(/C=C2\C=Cc3ccccc32)cc1,1%,.,.
Cc1cccc(NS(=O)(=O)c2ccc3c(c2)n(C)c(=O)n3C)c1C,-1%,-1%,-7%
O=c1[nH]ncc2c3ccccc3n(Cc3cccc(Cl)c3)c12,?,0%,25µM*
O=C(Cc1ccc(OCCC2CCCCC2)cc1)NO,1%,.,.
C=CCc1c(C)nc(-c2ccccc2)nc1Nc1ccccc1O,?,?,22µM*
Cc1ccc(-c2cc(C(=O)NCCCN3CCOCC3)no2)cc1,-1%,-1%,1%
COc1ccccc1-[n+]1c(C)cc(/C=C2\Sc3ccccc3N2C)cc1C,?,7.9µM*,?
CN(C)c1ccc(/C=C/c2cc3ccccc3c[n+]2C)cc1,3%,.,.
NC(=O)CSc1ncc2c(n1)-c1ccccc1N(Cc1ccc(F)cc1)S2(=O)=O,-1%,5%,0%
CC1CC(C)CN(CC(=O)c2c[nH]c3ccccc23)C1 (centres undefined),?,.,32µM*
OC(Br)C(O)C(O)N1CCCc2ccccc21 (centres undefined),-1%,.,.
